The values that follow come from PubChem BioAssay (NCI).

Several values for one entry are separate records, joined by “and”; a condition that tells them apart may be missing. Equal entries are not always repeated. The panel holds about 79,000 compounds, 15% with a hit somewhere; the sample as a whole holds those more often. A number with no mark means an inactive call. Activity calls are given as the source filed them. Cut-off read from the data, not from the text of the source: active = growth inhibition above about 70%; inactive = the rest.

Assay [1] is described as follows: NCI Yeast Anticancer Drug Screen. Data for the rad50 strain (AID 155).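 Note: 0% = growth of vehicle-only cultures of the same strain.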 The conditions noted are these: S. cerevisiae rad50 strain growth inhibition; at 50.0 µM; stronger effect = higher value. An outline of the steps: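 Yeast carrying a defined DNA repair defect were exposed to test compounds, and growth was compared with vehicle-treated controls to give percent inhibition.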

Assay [2] is described as follows: NCI Yeast Anticancer Drug Screen. Data for the mec2-1 strain (AID 157). The conditions noted are these: S. cerevisiae mec2-1 strain, at 50.0 µM, stronger effect = higher value. An outline of the steps:
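Yeast mec2-1 mutant treated with compound. Readout: growth inhibition vs vehicle controls.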

Assay [3] in a line: NCI Yeast Anticancer Drug Screen. Data for the sgs1 mgt1 strain (AID 161).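 Note: 0% = growth of cultures given vehicle only.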 The conditions noted are these: S. cerevisiae sgs1 mgt1 strain, at 50.0 µM, stronger effect = higher value. In short, it runs like this: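 Test agents were incubated with a DNA-repair-mutant yeast strain. Growth was then read and compared against vehicle-treated controls.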
The nature of assay [4]: NCI Yeast Anticancer Drug Screen. Data for the cln2 rad14 strain (AID 165).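 Note: 0% = growth equal to vehicle treated cultures.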 The conditions noted are these: S. cerevisiae cln2 rad14 strain, at 50.0 µM, stronger effect = higher value. An outline of the steps: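 cln2 rad14 yeast strain; compound exposure; growth inhibition read vs vehicle controls.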
The nature of assay [5]: NCI Yeast Anticancer Drug Screen. Data for the bub3 strain (AID 167). The conditions noted are these: S. cerevisiae bub3 mutant strain, at 50.0 µM, stronger effect = higher value. In short, it runs like this:
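Compounds were applied to a genetically altered yeast strain carrying a cell-cycle control defect. Growth inhibition was scored against vehicle-treated controls.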

The nature of assay [6]: NCI Yeast Anticancer Drug Screen. Data for the mlh1 rad18 strain (AID 175). The conditions noted are these: S. cerevisiae mlh1 rad18 strain growth inhibition; at 50.0 µM; stronger effect = higher value. In short, it runs like this: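 Yeast w/ defined DNA-repair lesions; compound exposure; growth vs vehicle controls → % inhibition.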

As for `COc1ccc(NC2Oc3cc4c(cc3C(c3cc(OC)c(OC)c(OC)c3)C2C)OCO4)cc1` (stereo unspecified), the growth inhibition is -1.25% in assay [1]; 18.9% in assay [2]; 25.3% in assay [3]; -13.2% in assay [4]; 17.1% in assay [5]; 12% in assay [6].

As to `CCOP(=O)(Oc1ccc([N+](=O)[O-])cc1)c1cccc(Br)c1` (stereo unspecified), the growth inhibition in assay [1] was 41.5%; in assay [2], 19.5%; in assay [3], 54%; in assay [4], 41.3%; in assay [5] it was 38.5%.

For the compound `CCOC(=O)C(Br)C(C)Br` (stereo unspecified), the growth inhibition in assay [1] was -13.4%; in assay [2], -39.5%; in assay [3] it was -23.1%; in assay [4], 7.1%; in assay [5], -9.65%; in assay [6], -22.5%.

With `CC1=CC2C(C=C1)S(=O)(=O)N1CC21c1ccccc1` (stereo unspecified), the growth inhibition in assay [1] was 20.9%; in assay [2], -31.4%; in assay [3] it was -11%; in assay [4], -8.3%; in assay [5], -20.6%; in assay [6], -3.9%.

For `O=C1NC2(CCCCC2)C(=O)N1CCCCCN(CCCl)CCCl`, the growth inhibition is 22.8% in assay [1]; 18.4% in assay [2]; 2.1% in assay [3]; -25.4% in assay [4]; -9.75% in assay [5]; -0.3% in assay [6].

As to `c1ccc2c(c1)CCNC2`, the growth inhibition in assay [1] was 21.8%; in assay [2] it was 13.2%; in assay [3], 19%; in assay [4], 5.15%; in assay [5] it was -0.55%; in assay [6], 24.4%.

In the case of `O=C(O)CN1C(=O)CN=C(c2ccccn2)c2cc(Cl)ccc21`, the growth inhibition in assay [1] was -5.45%; in assay [2] it was -8.6%; in assay [3], -23.8%; in assay [4] it was -50.6%; in assay [5], -15.3%.

In the case of `OC1C2CCCCN2C[C@@H](O)[C@H]1O` (stereo partly specified), the growth inhibition is 16.3% in assay [1]; 11.9% in assay [2]; 22.1% in assay [3]; 22.6% in assay [4]; 12% in assay [5]; -34% in assay [6].

Consider `COc1ccc(CCN(C)C(C)C2C3CC4CC(C3)CC2C4)cc1OC` (stereo unspecified), for which the growth inhibition in assay [1] is 35.5%; in assay [2], 11.3%; in assay [3], 19.2%; in assay [4], -16.4%; in assay [5] it was -1.1%; in assay [6], 17.9%.

Turning to `C(#Cc1ccccc1)c1ccccc1.[C-]#[O+].[C-]#[O+].[C-]#[O+].[C-]#[O+].[C-]#[O+].[C-]#[O+].[Co].[Co]`, the growth inhibition in assay [1] is 42.4%; in assay [2] it was 28.1%; in assay [3], 42.4%; in assay [4], -3.55%; in assay [5], 5.2%; in assay [6] it was 53.2%.

As to `CCC1(CC(C)O)C(=O)NC(=O)NC1=O` (stereo unspecified), the growth inhibition in assay [1] was 6.9%; in assay [2] it was -2.45%; in assay [3] it was -20%; in assay [4], -37.7%; in assay [5] it was -0.65%; in assay [6] it was -23.1%.

As for `O=c1ccc(=O)[nH][nH]1`, the growth inhibition was 6.25% and 36.3% and -4.05% in assay [1]; 10.2% and 23.1% and -12.5% in assay [2]; 5.6% and 7.25% and -6.05% in assay [3]; 3.85% and 27.6% and -7.1% in assay [4]; 1.65% and 30% and 26.9% in assay [5]; 10.8% and 16.1% and 6.25% in assay [6].

On to `OCC12COCN1COC2`, for which the growth inhibition in assay [1] is 8.4%; in assay [2] it was -15.9%; in assay [3] it was -23.6%; in assay [4], -14%; in assay [5], -0.4%; in assay [6], -31.9%.

On to `O=C([O-])CC(=O)[O-].[NH-][C@@H]1CCCC[C@H]1[NH-].[Pt+4]`, for which the growth inhibition in assay [1] is -14.2%; in assay [2], -15.5%; in assay [3] it was -24.5%; in assay [4] it was -25.1%; in assay [5] it was -24.5%.

On to `CNC(=O)c1cc(N(CCCl)CCCl)c([N+](=O)[O-])cc1[N+](=O)[O-]`, for which the growth inhibition was -3.15% in assay [1]; -17.5% in assay [2]; -6.05% in assay [3]; 10% in assay [4]; -3.15% in assay [5]; 19.4% in assay [6].

For `N#C[CH2][Sn]([I])([c]1ccccc1)[c]1ccccc1`, the growth inhibition in assay [1] is -12.5%; in assay [2], 30.4%; in assay [3], 1.15%; in assay [4] it was 72% (active); in assay [5] it was -0.25%; in assay [6], 1.9%.

Turning to `CSc1sc2ccccc2[s+]1`, the growth inhibition in assay [1] is -10.8%; in assay [2], -5.4%; in assay [3], -0.35%; in assay [4], 10.6%; in assay [5] it was 9.55%; in assay [6] it was 3.35%.

With `COc1ccc2nc3cc(Cl)ccc3c(NCCCN(CCCl)CCCl)c2c1`, the growth inhibition was 51% in assay [1]; 19.2% in assay [2]; 37.2% in assay [3]; 34.2% in assay [4]; 7.6% in assay [5].

As for `CCCC(=O)O.[Ni]`, the growth inhibition in assay [1] is 8.1%; in assay [2] it was -4.05%; in assay [3], -6%; in assay [4], -39.9%; in assay [5], -20.2%; in assay [6] it was -2.7%.

Regarding `[Cl][Tl]`, the growth inhibition was -4.7% in assay [1]; 5.2% in assay [2]; 9.5% in assay [3]; -11.3% in assay [4]; -41% in assay [5]; -37.5% in assay [6].
